This note sets out measurements from PubChem BioAssay.

The source made the active and inactive calls.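 Rule for the calls, unless noted: active = inhibition above 20% together with a positive visual image hit; inconclusive = visual image hit but inhibition not above 20%; inactive = no visual image hit.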

Assay [1] in a line: inhibitors of TNFa-induced NFkB p65 translocation, primary screen, imaging, HUVEC, MLSMR starter and 10KST1 sets (AID 438).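 For inhibition: signal is the nuclear over cytoplasmic p65 intensity ratio per well.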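 Note: compound added about 3h40 before a 20 min TNFalpha stimulation.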 The note with it: HUVEC TNFa-induced p65 nuclear translocation; cell count: measured here: nuclei count (cytotoxicity indicator), at 2.08 µM; inhibition: at 2 µM, stronger effect = higher value, 0% TNFa-plus-vehicle, 100% no-TNFa wells.
The nature of assay [2]: inhibitors of mutant huntingtin aggregation, primary screen, imaging, exon1htt(103Q)mCFP cells, high-content imaging (AID 483;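 active = visual image review flags a hit and inhibition of aggregation exceeds 20%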;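 note: compound exposure lasted 3 days before fixation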;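 for nuclei count: percent of the per-plate median nuclei count of sample wells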). Particulars: exon1htt(103Q)mCFP cell line, aggregate imaging, at 2 µM; inhibition of aggregation: stronger effect = higher value; nuclei count: measured here: cell count, toxicity.
The nature of assay [3]: inhibitors of E-selectin induction by TNFa, primary screen, imaging, HUVEC, immunofluorescence, MLSMR starter and 10KST1 sets (AID 487;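 active = visually confirmed hit in the image check and inhibition above 20%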;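 for inhibition: signal is fraction of cell area covered by stained E-selectin grains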;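 for nuclei count: 100% = median nuclei count of all wells on the same plate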). Particulars: HUVEC TNFalpha-induced E-selectin immunofluorescence imaging, at 2 µM; inhibition: stronger effect = higher value; nuclei count: measured here: cell number, toxicity.
Assay [4] deals with Voltage-gated potassium channel subunit beta-2 (Rattus norvegicus) (UniProt P62483). In words: KvBeta enzyme negative modulators, primary screen, biochemical, NADPH fluorescence (AID 622;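 active = fluorescence slope higher than the sample average by over 3 SD, cut at about -0.22 in these data, passing the limit was not always enough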;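 note: slope of raw intensity against log time taken from 70 to 1610 s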). The note with it: recombinant KvBeta, 4-cyanobenzaldehyde reduction, at 10 µM, stronger effect = higher value.
For assay [5] the target is unchanged. In words: KvBeta positive modulators, primary screen, biochemical, NADPH fluorescence (AID 623;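 active = NADPH fluorescence slope more negative than the mean of all samples by about 3 SD, 99.7% confidence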;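 note: fluorescence intensity change per second fitted from 20 to 320 s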). The note with it: Recombinant KvBeta, NADPH fluorescence decrease slope, 10 min; at 10 µM; stronger effect = lower value.
The target in assay [6] is Alpha-2C adrenergic receptor (Homo sapiens) (UniProt P18825). In words: modulators of alpha2C/GIRK thallium flux, primary screen, cell-based, HEK293 alpha2C/GIRK1/2 (AID 624;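 active = fluorescence slope after compound addition differing from the mean of all screened samples at 99.7% confidence, in either direction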;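 note: slope of fluorescence ratio to pre-addition baseline per second over 15 to 24 s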). The note with it: thallium flux BTC fluorescence, at 10 µM, actives lie on both sides.
Assay [7] is described as follows: inhibitors of Sendai virus-induced IRF3 signaling, primary screen, TLR/RLR signaling modifier project, cell-based, Sendai virus stimulus, luciferase, 10K MLSCN set (AID 602276;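 active = inhibition at or above 50% at 10 µM; inactive = inhibition below 50%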;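 note: firefly luciferase from ISG56 promoter only with Renilla not read in this screen; 0% = Sendai virus plus DMSO and 100% = medium plus DMSO without virus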). Particulars: HEK293 RL24 IRF3 luciferase reporter, at 10 µM, stronger effect = higher value. For orientation: Reporter assays use an easily measured gene product as a stand-in for the process of interest.

Assay [8] can be described thus: inhibitors of poly I:C-induced TLR3 signaling, primary screen, cell-based, poly I:C stimulus, luciferase, 10K MLSCN set (AID 602277;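 active = inhibition of the reporter signal at or above 50%; inactive = inhibition below 50%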). Particulars: HEK293-TLR3 RL24 IRF3 luciferase reporter, at 10 µM, stronger effect = higher value.

Chain of Alpha-2C adrenergic receptor (Homo sapiens) (P18825 whole entry, looked up): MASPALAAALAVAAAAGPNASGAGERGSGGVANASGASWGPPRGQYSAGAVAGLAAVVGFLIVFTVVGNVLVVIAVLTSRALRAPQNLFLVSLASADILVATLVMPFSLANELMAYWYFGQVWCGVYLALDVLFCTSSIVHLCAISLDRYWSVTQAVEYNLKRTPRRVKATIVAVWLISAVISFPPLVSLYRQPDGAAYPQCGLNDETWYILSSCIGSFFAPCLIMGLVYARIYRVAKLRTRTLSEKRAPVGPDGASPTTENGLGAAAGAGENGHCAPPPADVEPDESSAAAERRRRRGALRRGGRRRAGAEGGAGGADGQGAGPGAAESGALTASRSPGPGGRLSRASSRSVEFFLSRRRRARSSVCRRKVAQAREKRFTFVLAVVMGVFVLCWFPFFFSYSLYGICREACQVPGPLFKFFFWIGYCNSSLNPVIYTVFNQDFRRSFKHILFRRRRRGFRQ
Chain of Voltage-gated potassium channel subunit beta-2 (Rattus norvegicus) (P62483 whole entry, looked up): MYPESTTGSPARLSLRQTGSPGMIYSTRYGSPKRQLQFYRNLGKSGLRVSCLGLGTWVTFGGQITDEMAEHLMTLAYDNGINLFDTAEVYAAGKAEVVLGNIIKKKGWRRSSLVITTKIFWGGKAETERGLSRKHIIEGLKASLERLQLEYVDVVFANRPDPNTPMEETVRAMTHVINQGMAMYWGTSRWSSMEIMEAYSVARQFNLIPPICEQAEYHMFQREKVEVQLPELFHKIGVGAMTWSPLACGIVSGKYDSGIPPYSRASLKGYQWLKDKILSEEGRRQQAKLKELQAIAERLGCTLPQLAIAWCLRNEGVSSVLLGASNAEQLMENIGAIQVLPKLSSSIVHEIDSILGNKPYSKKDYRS

One may read the inhibition as the change of the read-out against control, counted positive when it falls. With `CCCCN=CC1=C(O)C(C(=O)OC)C(C)(C)CC1=O` (stereo not drawn), the cell count in assay [1] was found to be 390. The inhibition in assay [1] was -4.3% (inactive); in assay [3], -21.7% (inactive); in assay [7], -0.949% (inactive); in assay [8] it was -9.49% (inactive). Also, the inhibition of aggregation in assay [2] is 10.6% (inactive). For the same compound, the nuclei count amounted to 106% in assay [2] and 123% in assay [3]. In addition, the fluorescence slope in assay [4] was -0.392 (inactive). Further, the NADPH fluorescence slope in assay [5] is -6.2e-07 (inactive). In assay [6], the slope was 0.0055 (inactive).
As for `CC(C)Cc1cc(C(=O)Nc2c(F)cc(F)cc2Br)no1`, the cell count in assay [1] is 783. Moreover, the inhibition in assay [1] is 7.4% (inactive); in assay [3] it was -4.5% (inactive); in assay [7], -6.27% (inactive); in assay [8] it was 2.03% (inactive). Moreover, the inhibition of aggregation in assay [2] is -5% (inactive). Besides, the results for the nuclei count in assay [2] and in assay [3] were 114% and 120%, respectively. In assay [4], the fluorescence slope is -0.594 (inactive). Further, the NADPH fluorescence slope in assay [5] is 3.8e-06 (inactive). Further, the slope in assay [6] was 0.00483 (inactive).
With `Cc1ccc2oc(=O)c3cnn(CC(=O)NCCC(C)C)c3c2c1`, the cell count in assay [1] amounted to 618. Moreover, the inhibition in assay [1] was -3.9% (inactive); in assay [3], -31.4% (inactive); in assay [7] it was 7.61% (inactive); in assay [8], 18.2% (inactive). The inhibition of aggregation in assay [2] was -7.6% (inactive). The nuclei count was determined as 124% in assay [2] and 104% in assay [3]. Also, the fluorescence slope in assay [4] is -0.602 (inactive). Besides, in assay [5], the NADPH fluorescence slope is -2.9e-05 (inactive). In addition, the slope in assay [6] was 0.0065 (inactive).
As for `Cc1ccc(S(=O)(=O)N(CCO)c2cc3c(s2)CCCC3)cc1`, in assay [1], the cell count worked out at 689. Besides, the inhibition in assay [1] was -0.8% (inactive); in assay [3], -151% (inactive); in assay [7] it was 9.96% (inactive); in assay [8], 21.8% (inactive). For the same compound, in assay [2], the inhibition of aggregation was 20.5% (inactive). The results for the nuclei count in assay [2] and in assay [3] were 73.1% and 117%, respectively. Further, the fluorescence slope in assay [4] was -0.404 (inactive). Further, the NADPH fluorescence slope in assay [5] was -2.1e-05 (inactive). The slope in assay [6] is 0.00447 (inactive).
Turning to `CCCCCn1c(CCNC(=O)CCC)nc2ccccc21`, the cell count in assay [1] was 635. Besides, the inhibition in assay [1] was 3.4% (inactive); in assay [3] it was -30.5% (inactive); in assay [7], 10.2% (inactive); in assay [8], 40.2% (inactive). Moreover, the inhibition of aggregation in assay [2] was -4.9% (inactive). Also, the nuclei count in assay [2] worked out at 55%; in assay [3], 104%. Also, the fluorescence slope in assay [4] is -0.552 (inactive). Further, the NADPH fluorescence slope in assay [5] was -4.5e-05 (inactive). The slope in assay [6] was 0.00652 (inactive).
Turning to `COc1cccc(/C=N/n2c(-c3ccco3)nc3ccccc3c2=O)c1`, the cell count in assay [1] was 692. Further, the inhibition is -0.9% (inactive) in assay [1], 33.1% (inactive) in assay [3], -12.1% (inactive) in assay [7] and -6.01% (inactive) in assay [8]. In assay [2], the inhibition of aggregation was -10.2% (inactive). Moreover, the figures for the nuclei count in assay [2] and in assay [3] were 74.5% and 105%, respectively. For the same compound, in assay [4], the fluorescence slope was -0.293 (inactive). Moreover, the NADPH fluorescence slope in assay [5] was -4.4e-05 (inactive). In addition, in assay [6], the slope is 0.00576 (inactive).
Turning to `CC(=O)c1n[nH]nc1NC(=O)c1ccccc1`, the cell count in assay [1] amounted to 574. Moreover, the inhibition was -25.8% (inactive) in assay [1], -46.6% (inactive) in assay [3], 4.32% (inactive) in assay [7] and -46% (inactive) in assay [8]. Besides, the inhibition of aggregation in assay [2] was -6.9% (inactive). Also, the nuclei count in assay [2] worked out at 100%; in assay [3] it was 119%. The fluorescence slope in assay [4] is -0.525 (inactive). The NADPH fluorescence slope in assay [5] was -2.5e-05 (inactive). The slope in assay [6] is 0.00678 (inactive).
In the case of `Cc1ccc(-c2oc3ccccc3c(=O)c2O)cc1`, in assay [1], the cell count turned out to be 559. The inhibition in assay [1] is -12% (inactive); in assay [3] it was 2.6% (inactive); in assay [7], -10.6% (inactive); in assay [8], -26.8% (inactive). For the same compound, the inhibition of aggregation in assay [2] was -15.8% (inactive). Moreover, the nuclei count in assay [2] turned out to be 15.8%; in assay [3], 105%. Moreover, the fluorescence slope in assay [4] was -0.0172 (active). For the same compound, the NADPH fluorescence slope in assay [5] is -2.7e-06 (inactive). In assay [6], the slope was 0.00718 (inactive).
